Assay results from PubChem BioAssay AID1159580 (chemical genetic matrix, 2015).
Several values for one entry are separate records, joined by “and”; a condition that tells them apart may be missing. Equal entries are not always repeated. Screen size: about 5,500 compounds; about 2,000 (36%) were called active. Roughly 18% stayed inconclusive and do not appear here. Cut-off read from the data, not from the text of the source: active = normalized growth mostly below about 0.91 (no sharp cut-off); inconclusive = no clear call, values can overlap the other calls; inactive = mostly above about 0.92. Some of the results follow.

Test: chemical genetic growth profiling, strain panel (AID 1159580);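 note: tested at 20 µM; growth read once vehicle control cultures reached saturation at 30 °C; 1 = growth at the plate median or of vehicle wells; lower values mean less growth of the strain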
Details: S. cerevisiae deletion strains, growth OD

Measured: normalized growth

O=c1[nH]cnc2c1ncn2C1O[C@H](CO)[C@@H](O)[C@H]1O (stereo partly drawn)
inactive: locus YAL013W, strain DEP1, active compounds read low 1.01 | locus YAL021C, strain ccr4, active compounds read low 0.989 | locus YAL026C, strain drs2, active compounds read low 1 | locus YAL030W, strain snc1, active compounds read low 0.989 | locus YBL061C, strain skt5, active compounds read low 0.995 | locus YBR009C, strain hhf1, active compounds read low 1.02 | locus YBR021W, strain FUR4, active compounds read low 1 | locus YBR023C, strain chs3, active compounds read low 0.998 | locus YBR171W, strain sec66, active compounds read low 0.978 | locus YBR229C, strain ROT2, active compounds read low 1 | locus YBR231C, strain swc5, active compounds read low 0.974 | locus YBR279W, strain paf1, active compounds read low 0.986 | locus YCL011C, strain gbp2, active compounds read low 1 | locus YCL016C, strain dcc1, active compounds read low 1 | locus YCL029C, strain bik1, active compounds read low 1.03 | locus YCL069W, strain vba3, active compounds read low 0.995 | locus YCR088W, strain abp1, active compounds read low 0.981 | locus YDL005C, strain med2, active compounds read low 0.987 | locus YDL035C, strain GPR1, active compounds read low 1.01 | locus YDL040C, strain nat1, active compounds read low 0.986 | locus YDL074C, strain BRE1, active compounds read low 1.01 | locus YDL101C, strain DUN1, active compounds read low 1.01 | locus YDL134C, strain PPH21, active compounds read low 1 | locus YDL185W, strain tfp1, active compounds read low 1.04 | locus YDL192W, strain arf1, active compounds read low 1.05 | locus YDR001C, strain nth1, active compounds read low 0.986 | locus YDR069C, strain doa4, active compounds read low 0.975 | locus YDR101C, strain arx1, active compounds read low 1.05 | locus YDR137W, strain rgp1, active compounds read low 1.01 | locus YDR159W, strain sac3, active compounds read low 0.968 | locus YDR162C, strain NBP2, active compounds read low 1.01 | locus YDR195W, strain ref2 0.958 | locus YDR297W, strain sur2, active compounds read low 0.993 | locus YDR318W, strain mcm21, active compounds read low 1.01 | locus YDR334W, strain swr1, active compounds read low 0.974 | locus YDR335W, strain msn5, active compounds read low 0.997 | locus YDR388W, active compounds read low 1.03 | locus YDR392W, strain spt3, active compounds read low 0.907 | locus YDR502C, strain sam2, active compounds read low 1.02 | locus YEL003W, strain gim4, active compounds read low 0.991 | locus YEL037C, strain rad23, active compounds read low 0.987 | locus YEL061C, strain CIN8 (second series), active compounds read low 0.989 | locus YEL061C, strain CIN8, active compounds read low 1 | locus YER015W, strain faa2, active compounds read low 0.982 | locus YER016W, strain bim1, active compounds read low 0.989 | locus YER110C, active compounds read low 1.03 | locus YER111C, strain swi4, active compounds read low 0.996 | locus YER155C, strain BEM2 (second series), active compounds read low 0.939 | locus YER155C, strain BEM2, active compounds read low 1.01 | locus YER167W, strain BCK2, active compounds read low 1 | locus YFR010W, strain ubp6, active compounds read low 0.983 | locus YGL078C, strain dbp3, active compounds read low 1.02 | locus YGL086W, strain mad1, active compounds read low 1.01 | locus YGL167C, strain pmr1, active compounds read low 0.978 | locus YGL173C, strain kem1, active compounds read low 0.988 | locus YGL227W, strain vid30, active compounds read low 0.98 | locus YGL240W, strain doc1, active compounds read low 1 | locus YGL248W, strain PDE1, active compounds read low 1.01 | locus YGL253W, strain hxk2, active compounds read low 0.988 | locus YGR135W, strain pre9, active compounds read low 0.998 | locus YGR252W, strain gcn5, active compounds read low 0.981 | locus YHR013C, strain ard1, active compounds read low 0.969 | locus YHR027C, strain rpn1, active compounds read low 0.997 | locus YHR030C, strain SLT2, active compounds read low 1 and 0.966 | locus YHR079C, strain IRE1 (second series), active compounds read low 1.03 | locus YHR079C, strain IRE1, active compounds read low 0.978 | locus YHR094C, strain hxt1, active compounds read low 1.02 | locus YHR129C, strain ARP1, active compounds read low 1 | locus YHR142W, strain chs7, active compounds read low 1.02 | locus YHR200W, strain rpn10, active compounds read low 1.03 | locus YIL066C, strain RNR3, active compounds read low 1.01 | locus YIL073C, strain SPO22, active compounds read low 1.12 | locus YIL125W, strain kgd1, active compounds read low 1.02 | locus YIR030C, strain dcg1, active compounds read low 1.04 | locus YJL092W, strain hpr5, active compounds read low 0.998 | locus YJL095W, strain BCK1 (second series), active compounds read low 0.987 | locus YJL095W, strain BCK1, active compounds read low 1.02 and 0.981 | locus YJL115W, strain asf1, active compounds read low 0.987 | locus YJL129C, strain trk1, active compounds read low 0.994 | locus YJL134W, strain LCB3, active compounds read low 1 | locus YJL154C, strain vps35, active compounds read low 0.982 | locus YJL164C, strain tpk1, active compounds read low 1.02 | locus YJL166W, strain qcr8, active compounds read low 1.01 | locus YJL168C, strain set2, active compounds read low 1.01 | locus YJL187C, strain SWE1 (second series), active compounds read low 1 | locus YJL187C, strain SWE1, active compounds read low 0.991 | locus YJR043C, strain POL32, active compounds read low 1.01 | locus YJR066W, strain TOR1, active compounds read low 0.925
